# Measured values taken from ChEMBL document CHEMBL1157539, “Thousands of chemical starting points for antimalarial lead identification” (Nature, 2010).
# Over roughly 13,000 compounds, “IFI” has its median near 4; the highest 2% begin near 17. Shown is part of a subset that was picked to be rich in the highest values.
# Experiment: GSK_TCMDC: Inhibition Frequency Index (IFI). The number of non-kinase HTS assays where a compound showed > 50 % inhibition, expressed as a percentage of the number of such assays in which the compound was tested
# Assay type: functional
row,Structure (SMILES),IFI
1,CCn1c(Sc2ccc([N+](=O)[O-])c(C#N)c2)nnc1-c1ccc(Cl)cc1,3.4%
2,Cc1[nH]c(C)c(-c2ccc(OCc3cccc(C(F)(F)F)c3)nc2)c(=O)c1Br,13.8%
3,O=C(O)c1cccnc1Sc1ccc(Cl)cc1,0%
4,COc1cc([N+](=O)[O-])ccc1NC(=O)Nc1ccc(OC(F)(F)F)cc1,18.4%
5,O=C(NC1CCN(CC2(c3ccccc3F)CCCC2)CC1)c1cc[nH]n1,0%
6,CC(C)C[C@H](NC(=O)c1cc2ccccc2s1)C(=O)N[C@H]1CCN(Cc2ccc(OC[C@@H]3CCCN3C)c(Cl)c2)C1,6.67%
7,NC1=NC2(CCCCC2)N(OCCCCCCCCNc2nc(N)nc(N)n2)C(N)=N1,1.44%
8,Cc1cc(N[C@@H](Cc2ccccc2)C(=O)Nc2ccccc2)nc(NCC2CCCCC2)n1,11.6%
9,N=C(NCC1CC1c1ccccc1)c1cccc(C(=N)NCC2CC2c2ccccc2)n1 (configuration not stated),5.65%
10,O=C(Nc1ccc(-c2cccc(-c3nc4cc(C(F)(F)F)ccc4[nH]3)c2)cc1)c1ccncc1,6.42%
11,O=C1CCCN1CCCNCc1ccc(-c2ccc(-c3nc4cc(C(F)(F)F)ccc4[nH]3)s2)cc1,6.67%
12,CCCCOc1c(CCNCCCCNCCc2cc(OC)c3ccccc3c2OCCCC)cc(OC)c2ccccc12,15%
13,NCCNc1ccc([N+](=O)[O-])cc1C(=O)Nc1cccc(C(F)(F)F)c1,1.45%
14,CN(C)c1ccc(CN2CCC(NC(=O)c3ccc(-c4cccc(C(F)(F)F)c4)s3)CC2)cc1,17.2%
15,O=C(Nc1ccc(C(F)(F)F)cc1)c1ccc(S(=O)(=O)NC2CCN(CC3CCCCC3)CC2)cc1,2.41%
16,O=C(Nc1ccc(OC(F)(F)F)cc1)Nc1ccc([N+](=O)[O-])cc1,20.1%
17,O=C(Nc1ccc([N+](=O)[O-])cc1)Nc1cc(OCC(F)(F)F)cc(OCC(F)(F)F)c1,9.6%
18,Nc1cccc(CNCc2ccc(-c3cccc(-c4nc5cc(C(F)(F)F)ccc5[nH]4)c3)cc2)c1,15.2%
19,O=S(=O)(Nc1cccc(CCN2CCCCC2CCN2CCCC2)c1)c1ccc2ccccc2c1 (configuration not stated),13.1%
20,Cc1ccc(NC(=O)Nc2ccccc2)cc1-c1ccc(C(=O)Nc2ccncc2)cc1,25.7%
21,CCOc1c(CCNCCCCNCCc2ccc3ccccc3c2OCC)ccc2ccccc12,18.4%
22,CCn1c(-c2nonc2N)nc2c(-c3cccc(NC(=O)Nc4cccc(C#N)c4)c3)ncc(OCCCN)c21,16.7%
23,Cc1cc(N)c2cc(NC(=O)c3cc4ccccc4s3)ccc2n1,6.12%
24,COc1cc(C)nc2ccc(NC(=O)Nc3ccc([N+](=O)[O-])cc3C)cc12,3.01%
25,CN(c1ccccc1)S(=O)(=O)c1cccc(NC(=O)c2ccc(-n3ccnc3)c([N+](=O)[O-])c2)c1,17.2%
26,COc1ccc(CCNc2nc(NCc3ccccc3)c3cc(OC)c(OC)cc3n2)cc1OC,5.84%
27,Cn1cc(-c2ccnc3[nH]c(-c4cccc(CNC5CCC(O)CC5)c4)cc23)cn1 (configuration not stated),8.11%
